The record followed here is PubChem BioAssay (Tox21).

Test [1] in a line: qHTS assay for small molecule agonists of the p53 signaling pathway (AID 651631; calls by dose curve; further: nearly all actives have a fitted effect of over 15% in size; further: potency means the concentration at half of the fitted maximal effect). In outline: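 Beta-lactamase reporter activity under p53 response elements was quantified in HCT-116 cells by FRET fluorescence, following 16 h incubation with test compounds at 37 °C and 2 h substrate development at room temperature.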
In general terms: qHTS replaces the single test concentration by a dilution series.

A short description of test [2]: qHTS assay for small molecules that induce genotoxicity in human embryonic kidney cells expressing luciferase-tagged ATAD5 (AID 651632). Further: nearly all actives have a fitted effect of over 15% in size. In outline: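 DMSO vehicle served as the control. HEK293T reporter cells, 16 hr at 37C, then 30 min Amplite at room temperature; ATAD5 induction is measured as luciferase activity.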
The nature of test [3]: qHTS assay for small molecule agonists of the p53 signaling pathway - cell viability (AID 651633; calls by dose curve; further: nearly all actives have a fitted effect of over 30% in size; further: potency means the concentration at half of the fitted maximal effect). The essentials:
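p53RE-bla cells were treated with compound for 16 hours at 37 C. Cytotoxicity was then measured as CellTiter-Glo luminescence after 30 min at room temperature.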

The nature of test [4]: qHTS assay for small molecules that induce genotoxicity in human embryonic kidney cells expressing luciferase-tagged ATAD5 - cell viability (AID 651634; calls by dose curve; further: nearly all actives have a fitted effect of over 25% in size). The essentials: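 Here HEK293T cells with the ATAD5 luciferase reporter are incubated with test compounds for 15.5 hr, and cytotoxicity is then gauged by measuring protease activity in live cells using fluorescence.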
Test [5] is described as follows: qHTS assay for small molecule disruptors of the mitochondrial membrane potential - cell viability (AID 720634; calls by dose curve; further: nearly all actives have a fitted effect of over 20% in size; further: potency means the concentration at half of the fitted maximal effect). In outline: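 Viability of HepG2 cells is scored from ATP content by luminescence; cells are exposed to compound for 1 hr at 37 C and 5% CO2, then dosed with m-MPI dye before the CellTiter-Glo reagent.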
Test [6] can be described thus: qHTS assay to test for compound auto fluorescence at 590 nm (red) in HepG2 cells (AID 720674). The essentials:
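Seeding: 2,000 HepG2 cells/well, MEM/10% FBS, overnight 37 C. Dosing: compound vs DMSO. Incubation: 1 hr, 37 C, 5% CO2. Read: fluorescence 540 ex/590 em, Rose Bengal sodium as red reference.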

Test [7] is described as follows: qHTS assay to test for compound auto fluorescence at 535 nm (green) in HepG2 cells (AID 720675).
Test [8] is described as follows: qHTS assay to test for compound auto fluorescence at 460 nm (blue) in HEK293 cells (AID 720678). The essentials:
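Measured: blue fluorescence (Ex 405/Em 460 nm) of compound-treated HEK293 cells, incubated overnight at 37C with 5% CO2 and scaled to triamterene equivalents.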

Test [9] is described as follows: qHTS assay to test for compound auto fluorescence at 535 nm (green) in HEK293 cells (AID 720680).
Test [10] is described as follows: qHTS assay to test for compound auto fluorescence at 460 nm (blue) in HEK293 cell free culture (AID 720681). The essentials:
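Compounds were added to cell-free DMEM with 10% FBS and fluorescence read directly. The blue channel used 405 nm excitation and 460 nm emission, with triamterene as the reference fluorophore.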

Test [11] is described as follows: qHTS assay to test for compound auto fluorescence at 535 nm (green) in HEK293 cell free culture (AID 720682). In outline:
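Each library compound, or DMSO control, is added by pintool to medium alone, comprising DMEM and 10% FBS. Emission at 535 nm following 485 nm excitation is quantified against fluorescein.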

Test [12] is described as follows: qHTS assay to test for compound auto fluorescence at 590 nm (red) in HEK293 cell free culture (AID 720683). The essentials:
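Cell-free wells of DMEM with 10% FBS received compound, and intrinsic fluorescence was read at excitation/emission 540/590 nm. Values expressed as equivalence to Rose Bengal sodium.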

The nature of test [13]: qHTS assay to test for compound auto fluorescence at 590 nm (red) in HepG2 cell free culture (AID 720684). The essentials:
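Rose Bengal sodium served as the reference for red signal. Test compounds were dispensed into serum-containing MEM (10% FBS) without cells, and plates were read at 540/590 nm.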

The nature of test [14]: qHTS assay to test for compound auto fluorescence at 460 nm (blue) in HepG2 cell free culture (AID 720685). In outline:
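Cell-free plates of MEM plus 10% FBS received 23 nL compound or DMSO vehicle; blue-channel (405/460 nm) intensity scored against triamterene as reference fluorophore.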

A short description of test [15]: qHTS assay to test for compound auto fluorescence at 535 nm (green) in HepG2 cell free culture (AID 720686).
Test [16] can be described thus: qHTS assay to test for compound auto fluorescence at 460 nm (blue) in HepG2 cells (AID 720687). In outline: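 HepG2 cells in MEM with 10% FBS, attached overnight at 37 C, were exposed to compound or DMSO for 1 hr at 37 C, 5% CO2. Blue fluorescence was read at 405/460 nm, with triamterene as reference fluorophore.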
The nature of test [17]: qHTS assay for small molecule disruptors of the mitochondrial membrane potential (AID 720635). Further: potency means the concentration at half of the fitted maximal effect. The essentials:
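HepG2 cells exposed to compound 1 hr at 37C, then Mito-MPS dye 30 min. Ratio read of aggregate (540/590 nm) versus monomer (490/535 nm) fluorescence.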

The nature of test [18]: qHTS assay to test for compound auto fluorescence at 590 nm (red) in HEK293 cells (AID 720679). The essentials: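 Using HEK293 cells at 2,000 per well, the screen added 23 nL of each compound after cell attachment and incubated overnight (37C, 5% CO2). The plate reader then captured red-label fluorescence, Ex/Em 540/590nm.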
Test [19] deals with Glucocorticoid receptor (Homo sapiens) (UniProt P04150). In words: qHTS assay to identify small molecule antagonists of the glucocorticoid receptor (GR) signaling pathway (AID 720692; active means well fitted inhibition curve with a large enough effect in the signal ratio in the repeat runs, not every such curve was filed as active; the % refers to the signal ratio). In outline: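 In a 1536-well cell format, compounds were added 4 h after seeding GR-bla HeLa cells, together with dexamethasone at 5 nM final; reporter activity was measured by FRET-substrate fluorescence following 18 h at 37 C.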

Test [20] has the same target. In words: qHTS assay to identify small molecule agonists of the glucocorticoid receptor (GR) signaling pathway (AID 720691; active means well fitted activation curve with a large enough effect in the signal ratio in the repeat runs, not every such curve was filed as active; the % refers to the signal ratio). In outline:
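Compounds in DMSO, alongside positive controls, were added to GR-bla HeLa reporter cells and incubated 18 h at 37 C; GRE-driven beta-lactamase was detected by fluorescence after 2 h with FRET substrate at room temperature.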

Structures are written as SMILES. Where “and” joins values, the source holds several entries; their conditions need not be identical. Identical values can stand only once. Results filed as inconclusive are left out. Some compounds were tested as several samples or in several runs, with calls that do not always agree. Calls of active or inactive are those of the source. Unless noted, the call rests on the fitted dose curve; in most records, active means well fitted curve in the direction sought with a large enough effect in the repeat runs; inconclusive means weak or mixed curves; inactive means no such curve, though single readings can be large; an effect the other way counts as inactive or inconclusive.

Sequence of Glucocorticoid receptor (Homo sapiens) (P04150 whole entry, looked up): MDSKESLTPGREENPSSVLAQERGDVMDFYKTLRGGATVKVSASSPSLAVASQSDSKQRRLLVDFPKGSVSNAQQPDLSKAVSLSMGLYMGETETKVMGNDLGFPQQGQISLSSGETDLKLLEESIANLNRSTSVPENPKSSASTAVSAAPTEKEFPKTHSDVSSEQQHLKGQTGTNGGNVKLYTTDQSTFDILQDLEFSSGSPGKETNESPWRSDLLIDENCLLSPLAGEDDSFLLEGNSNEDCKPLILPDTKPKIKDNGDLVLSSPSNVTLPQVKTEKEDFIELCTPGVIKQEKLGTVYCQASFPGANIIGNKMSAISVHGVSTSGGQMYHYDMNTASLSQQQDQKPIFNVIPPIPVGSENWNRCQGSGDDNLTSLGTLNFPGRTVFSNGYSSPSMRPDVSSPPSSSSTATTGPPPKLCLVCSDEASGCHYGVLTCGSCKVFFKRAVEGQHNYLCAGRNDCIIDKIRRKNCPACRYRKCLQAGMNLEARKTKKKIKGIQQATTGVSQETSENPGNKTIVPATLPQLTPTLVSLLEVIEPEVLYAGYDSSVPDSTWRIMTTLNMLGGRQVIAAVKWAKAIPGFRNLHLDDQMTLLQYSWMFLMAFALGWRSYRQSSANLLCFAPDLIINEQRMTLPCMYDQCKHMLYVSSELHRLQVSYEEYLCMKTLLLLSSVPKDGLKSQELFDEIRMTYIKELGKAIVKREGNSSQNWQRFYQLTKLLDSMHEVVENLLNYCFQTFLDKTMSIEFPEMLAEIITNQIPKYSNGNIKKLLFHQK

With `CC(C)OS(C)(=O)=O`, the Potency entry in [1], in test [2], in test [3], in test [4], in test [5] and in [8] was “inactive” throughout. Besides, the Potency result in test [10], in test [14] and in test [16] was “inactive” in each case. Further, the molecule was called inactive in [6], in test [7], in [9], in [11], in test [12] and in [13]. Further, the molecule was classed as inactive in test [15].
For the molecule `O=C1NCN(c2ccccc2)C12CCN(CC1COc3ccccc3O1)CC2` (stereo not given), the Potency result in test [1], in [2], in test [3], in [4], in test [5] and in [17] was “inactive” throughout. The Potency result in test [8], in [10], in test [14] and in [16] was “inactive” each time. In addition, the call in test [6], in test [7], in test [18], in test [9], in test [11] and in test [12] was inactive. Besides, the molecule was called inactive in [15].
As to `CC(C)(C)OO`, the Potency result in test [1], in test [2], in [3], in test [4], in [5] and in [17] was “inactive” throughout. Moreover, the Potency entry in test [8], in test [10], in test [14] and in test [16] was “inactive” each time. The outcome in test [6], in test [7], in test [18], in test [9], in test [11] and in [12] was inactive. The molecule was classed as inactive in test [13] and in test [15].
Regarding `Cc1cc(C(C)(C)c2cc(C)c(O)c(C)c2)cc(C)c1O`, the Potency was 29.6 µM (active) in [1], 59.1 µM (active) in [3], 29.6 µM (active) in test [5] and 18.7 µM (active) in test [17]. The Potency entry in test [2], in [4], in test [8], in test [10] and in test [16] was “inactive” each time. The molecule was classed as inactive in test [6], in test [7], in test [18], in [9], in test [11] and in [12]. Besides, the result in test [15] was inactive.
On to `CC(=O)OC1(c2ccccc2)CCN(CCc2ccccc2)CC1`, for which the Potency entry in [1], in [2], in test [3], in test [4], in test [5] and in test [8] was “inactive” in each case. Further, the Potency entry in [10] and in test [16] was “inactive” in each case. For the same molecule, the outcome in [6], in test [7], in test [18], in test [9], in test [11] and in test [12] was inactive. Further, the result in test [13] and in test [15] was inactive.
Consider `CC(=O)O[C@H]1CC[C@@]2(C)C(=CC[C@@H]3[C@@H]2CC[C@]2(C)C(=O)CC[C@@H]32)C1`, for which the Potency result in test [1], in test [2], in test [3], in [4], in test [5] and in test [8] was “inactive” each time. For the same molecule, the Potency entry in test [10], in test [14], in test [16] and in [19] was “inactive” throughout. Also, the Potency entry in [17] was “inactive and 54.5 µM (active)”. Besides, the result in [6], in test [7], in [18], in [9], in test [11] and in [12] was inactive. Further, the molecule was classed as inactive in [13] and in test [15].
For `CCCCCCCCCCCCCN1CC(C)OC(C)C1` (stereo not given), the Potency result in test [1], in test [2], in test [3], in [4], in test [5] and in test [8] was “inactive” in each case. Also, the Potency result in test [10], in test [14], in test [16] and in test [20] was “inactive” each time. The molecule was called inactive in test [6], in test [7], in test [18], in test [9], in [11] and in [12]. Moreover, the result in test [13] and in [15] was inactive.
